{
  "source": "PubChem BioAssay (Tox21)",
  "note": "Inconclusive results are not listed. Entries that show only a call come without a potency. The source made the active and inactive calls. Calls follow the shape of the dose curve; as a rule, active = well fitted cell-killing curve with a large enough effect in the repeat runs; inconclusive = weak or mixed curves, or effect the other way; inactive = flat fitted curve, though single readings scatter.",
  "data": [
    {"test": "qHTS RealTime-Glo MT Cell Viability Assay in HepG2 cells - 0 hour (AID 1224889); also: nearly all actives have a fitted effect of over 50% in size", "details": "RealTime-Glo luminescence; series mostly up to 76.8 µM", "text": "U.S. Tox21 Program National Center for Advancing Translational Sciences [NCATS] NIH Chemical Genomics Center [NCGC] U.S. Environmental Protection Agency [EPA] National Institutes of Environmental Health Sciences [NIEHS] National Toxicology Program [NTP] U.S. Food and Drug Administration [FDA] Tox21 Assay Overview: Measure of cell viability is critical in the cell-base assay. Analysis of cell viability is necessary for the characterization of cell responses to cytotoxic drugs and environmental stress. A RealTime-Glo MT Cell Viability Assay to monitor cell viability in real time of continues cell culture during 40 hours of compound treatment was used to screen Tox21 10K library compounds in HepG2 cells. The RealTime-Glo MT Cell Viability Assay is a nonlytic, homogeneous, bioluminescent method to measure cell viability in real time using a simple, plate-based method. The assay involves adding NanoLuc luciferase and a cell-permeant prosubstrate to cells in culture. Viable cells reduce the proprietary prosubstrate to generate a substrate for NanoLuc luciferase. This substrate diffuses from cells into the surrounding culture medium, where it is rapidly used by the NanoLuc Enzyme to produce a luminescent signal. The signal correlates with the number of viable cells, making the assay well suited for cytotoxicity studies.\nTox21 Assay Protocol Summary: The mixture of HepG2 cell suspension and reagents were dispensed at 600cells/6 ul/well in 1536-well tissue culture treated black solid bottom plates using a Multidrop dispenser. After the assay plates were incubated at a 37 C/5% CO2 incubator for 5 hours, 23 nL of compounds dissolved in DMSO, positive and negative controls was transferred to the assay plate by a pintool work station. The plates were incubated at 37 C for 40 hours. The luminescence intensity were measured at 0h, 8h, 16h, 24h, 32h and 40h time points using ViewLux plate reader during compound treatment.", "values": [
      {"smiles": "CCCCCCCCCCCCCBr", "Potency": "inactive"},
      {"smiles": "CC/C=C\\CCOC(=O)c1ccccc1O", "Potency": "inactive"},
      {"smiles": "CC1(C)[C@H]2CC[C@](C)(C2)[C@H]1O", "Potency": "inactive"},
      {"smiles": "O=C(Cl)c1ccccc1[N+](=O)[O-]", "Potency": "inactive"},
      {"smiles": "O=NN(CCCl)C(=O)NC1CCCCC1", "Potency": "inactive"},
      {"smiles": "CC(C)(CO)C(O)C(=O)NCCCO", "note": "(stereo not given)", "Potency": "inactive"},
      {"smiles": "O=C1CCCCO1", "Potency": "inactive"},
      {"smiles": "COc1cc(OC)nc(O[C@H](C(=O)O)C(OC)(c2ccccc2)c2ccccc2)n1", "Potency": "inactive"},
      {"smiles": "C=CC(=O)CCCCC", "Potency": "inactive"},
      {"smiles": "CC(C)Nc1ccccc1", "Potency": "inactive"},
      {"smiles": "CC12CCC(C1)C(C)(C)C2O", "note": "(stereo not given)", "Potency": "inactive"},
      {"smiles": "COC(C)(OC)OC", "Potency": "inactive"},
      {"smiles": "CC(Oc1cc(Cl)ccc1Cl)C(=O)O", "note": "(stereo not given)", "Potency": "inactive"},
      {"smiles": "CCC/C=C(\\C=O)CC", "Potency": "inactive"},
      {"smiles": "C/C(CC(C)C)=N\\O", "Potency": "inactive"},
      {"smiles": "C=CCSSCCC", "Potency": "inactive"},
      {"smiles": "CC(=O)OCC(=O)Nc1cc(C#N)cc(NC(=O)COC(C)=O)c1Cl", "Potency": "inactive"},
      {"smiles": "CC(C)OC(=O)CCC(=O)OC(C)C", "Potency": "inactive"},
      {"smiles": "CC(C)(C)NC[C@H](O)COc1cccc2c1CCCC2=O", "Potency": "inactive"},
      {"smiles": "CCC[C@@H]1C[C@@H](C(=O)N[C@@H]([C@H]2O[C@H](SC)[C@H](O)[C@@H](O)[C@H]2O)[C@@H](C)O)N(C)C1", "Potency": "inactive"},
      {"smiles": "CC(C)[C@H]1CC[C@H](C)C[C@@H]1O", "Potency": "inactive"},
      {"smiles": "CC(=O)O[C@@H]1CC2CCC1(C)C2(C)C", "note": "(stereo not given in full)", "Potency": "inactive"},
      {"smiles": "COc1nc(N)nc2nc[nH]c12", "Potency": "inactive"},
      {"smiles": "[O-][n+]1cccc(/C(Cl)=N/OC[C@@H](O)CN2CCCCC2)c1", "Potency": "inactive"},
      {"smiles": "CC(C)C[C@@H]1[C@H](c2ccccc2)OC(=O)N1CCCN1CCCCCC1", "Potency": "inactive"},
      {"smiles": "Cn1nnc2c(C(N)=O)ncn2c1=O", "Potency": "inactive"},
      {"smiles": "C=CCN1C[C@H](C(=O)N(CCCN(C)C)C(=O)NCC)C[C@@H]2c3cccc4[nH]cc(c34)C[C@H]21", "Potency": "inactive"},
      {"smiles": "OC[C@H]1O[C@@H](O[C@@H]2[C@@H](CO)O[C@](O)(CO)[C@H]2O)[C@H](O)[C@@H](O)[C@H]1O", "Potency": "inactive"},
      {"smiles": "CCC(C)C(=O)OCCc1ccccc1", "note": "(stereo not given)", "Potency": "inactive"},
      {"smiles": "CCC(=O)c1c(O)cc(O)cc1O", "Potency": "inactive"},
      {"smiles": "Cc1ccnc(N)c1", "Potency": "inactive"},
      {"smiles": "CCC(=O)CC", "Potency": "inactive"},
      {"smiles": "CCCCOCC(C)O", "note": "(stereo not given)", "Potency": "inactive"},
      {"smiles": "CC(C)=CCC[C@@](C)(O)[C@H]1CC=C(C)CC1", "Potency": "inactive"},
      {"smiles": "COc1cc2c(cc1OC)C(=O)C(CC1CCN(Cc3ccccc3)CC1)C2", "note": "(stereo not given)", "Potency": "inactive"},
      {"smiles": "CC(=O)C(C)O", "note": "(stereo not given)", "Potency": "inactive"},
      {"smiles": "COC(=O)/C=C\\C(=O)O", "Potency": "inactive"},
      {"smiles": "N#Cc1ccccc1O", "Potency": "inactive"},
      {"smiles": "OCCN1CCOCC1", "Potency": "inactive"},
      {"smiles": "C[C@@H](O)C(=O)O", "Potency": "inactive"}
    ]}
  ]
}
